Values without a mark were called inactive. Results filed as inconclusive are left out. A call without a number means that no potency is given here. Calls of active or inactive are those of the source. Calls come from the whole dose curve; as a rule, active = well fitted curve in the direction sought with a large enough effect; inconclusive = small, poorly fitted or top-dose-only effect, or another doubt; inactive = no such curve, though single readings can be large; an effect the other way counts as inactive or inconclusive.
Columns and labels:
[1] = Primary qHTS for inhibitors of nuclear receptor binding SET domain protein 2 (NSD2) in an isogenic RCH-ACV NSD2 p.E1099K mutant (9B) (AID 1645876); note: nearly all actives have a fitted effect of over 70% in size; note: potency is the fitted concentration of half-maximal effect
[2] = Primary qHTS for inhibitors of nuclear receptor binding SET domain protein 2 (NSD2) in an RCH-ACV wild type WT cells (2C) (AID 1645877); note: nearly all actives have a fitted effect of over 70% in size; note: potency is the fitted concentration of half-maximal effect
[3] = molecular target: Glutathione peroxidase 1 (Homo sapiens) (UniProt P07203); test: Primary qHTS Assay for Inhibitors of Recombinant Selenoprotein Glutathione Peroxidase 1 (GPX1) (AID 1845191); note: nearly all actives have a fitted effect of over 65% in size
Sequence of Glutathione peroxidase 1 (Homo sapiens) (P07203 whole entry, looked up): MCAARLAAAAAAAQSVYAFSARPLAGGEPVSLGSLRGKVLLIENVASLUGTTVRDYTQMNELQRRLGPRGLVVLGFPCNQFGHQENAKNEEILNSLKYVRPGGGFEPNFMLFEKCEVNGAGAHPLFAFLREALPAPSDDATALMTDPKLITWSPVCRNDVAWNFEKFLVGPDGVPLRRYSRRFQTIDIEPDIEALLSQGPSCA
Outline: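 Recombinant GPX1 (10 nM final) was preincubated with compound for 30 min at room temperature, then reacted with 1 mM GSH, 0.5 mM CHP, 0.5 mM NADPH and 100 nM glutathione reductase; NADPH fluorescence (340/450 nm) was read at 0 and 15 min.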

[4] = molecular target: Phospholipid hydroperoxide glutathione peroxidase GPX4 (Homo sapiens) (UniProt P36969); test: Primary qHTS Assay for Inhibitors of Recombinant Selenoprotein Glutathione Peroxidase 4 (GPX4) (AID 1845192); note: nearly all actives have a fitted effect of over 65% in size
Sequence of Phospholipid hydroperoxide glutathione peroxidase GPX4 (Homo sapiens) (P36969 whole entry, looked up): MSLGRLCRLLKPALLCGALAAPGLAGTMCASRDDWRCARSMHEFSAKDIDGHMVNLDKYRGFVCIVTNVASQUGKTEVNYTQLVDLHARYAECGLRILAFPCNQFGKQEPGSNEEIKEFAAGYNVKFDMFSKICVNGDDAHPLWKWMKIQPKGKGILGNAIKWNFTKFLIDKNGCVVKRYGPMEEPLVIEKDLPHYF
Outline: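 GR-coupled readout: 100 nM GR, 1 mM GSH, 0.5 mM NADPH; NADPH fluorescence (ex 340/em 450 nm) read at t=0 and after 15 min RT. GPX4 200 nM, preincubated 30 min with compound; substrate 0.5 mM CHP.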

[5] = molecular target: Luciferin 4-monooxygenase (Photinus pyralis) (UniProt P08659); test: Primary firefly luciferase (FLuc) qHTS assay for identification of artifact compounds. (AID 1845220); conditions: outcome: dose series up to 54.1 µM unless noted; note: nearly all actives have a fitted effect of over 60% in size
Outline: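 qHTS, 15 min compound preincubation with substrate (10 uM luciferin, 10 uM ATP) at RT, then 10 nM FLuc; 5 min; luminescence; % inhibition vs no-enzyme/DMSO controls, 4-parameter Hill fit.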

[6] = test system: Nanoluciferase (engineered Oplophorus gracilirostris luciferase); test: Primary Nanoluciferase (NLuc) qHTS assay for identification of artifact compounds. (AID 1845222); note: potency is the fitted concentration of half-maximal effect
Outline: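 Luminescence read-out of secreted NLuc in S16 cell conditioned medium (1:55); compounds tested with 15 min RT preincubation, then Nano-Glo substrate 1:100, 5 min. % inhibition vs no-enzyme and DMSO controls, 4-parameter Hill fit.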

CRL-7250 = normal cell line; test: Cytotoxic Profiling of Annotated Libraries Using Quantitative High-Throughput Screening (AID 1296008); conditions: Five cell lines viability, CellTiter-Glo ATP luminescence, 48-72 h; max response: active compounds read low; note: nearly all actives have a fitted effect of over 60% in size; note: potency is the fitted concentration of half-maximal effect
Outline: (§1)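 Compounds were pin-transferred onto cells and incubated 48 or 72 hr at 37 degree Celsius, 95% humidity. CellTiter-Glo was added, plates sat 10 min at room temperature, then ATP-coupled luminescence was imaged as the viability read-out.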

HEK293 = test: as above; conditions: Five cell lines viability, CellTiter-Glo ATP luminescence, 48-72 h; max response: active compounds read low
Outline: as §1

HaCat = test: as above; conditions: Five cell lines viability, CellTiter-Glo ATP luminescence, 48-72 h; max response: active compounds read low
Outline: as §1

NIH3T3 = test: as above; conditions: Five cell lines viability, CellTiter-Glo ATP luminescence, 48-72 h; max response: active compounds read low
Outline: as §1

C33A = test: Primary qHTS to identify gynecologic anti-cancer compounds using libraries of approved drugs and bioactive compounds (AID 1345084); conditions: Gynecologic cancer cell panel viability, ATPlite luminescence, 48 h; series mostly up to 57.5 µM; note: nearly all actives have a fitted effect of over 55% in size; note: potency is the fitted concentration of half-maximal effect
Outline: (§2)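 ATP-based viability (ATPlite), 1,000 cells/well, 16 h pre-incubation, 48 h compound at 37 C, 5% CO2, 15 min RT before read.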

CASKI = test: as above; conditions: Gynecologic cancer cell panel viability, ATPlite luminescence, 48 h; series mostly up to 57.5 µM
Outline: as §2

Es-2 = test: as above; conditions: Gynecologic cancer cell panel viability, ATPlite luminescence, 48 h; series mostly up to 57.5 µM
Outline: as §2

Hek293T = test: as above; conditions: Gynecologic cancer cell panel viability, ATPlite luminescence, 48 h, control line for the selectivity index; series mostly up to 57.5 µM
Outline: as §2

OV90 = test: as above; conditions: Gynecologic cancer cell panel viability, ATPlite luminescence, 48 h; series mostly up to 57.5 µM
Outline: as §2

PA-1 = test: as above; conditions: Gynecologic cancer cell panel viability, ATPlite luminescence, 48 h; series mostly up to 57.5 µM
Outline: as §2

Tov-21-G = test: as above; conditions: Gynecologic cancer cell panel viability, ATPlite luminescence, 48 h; series mostly up to 57.5 µM
Outline: as §2

Tov112D = test: as above; conditions: Gynecologic cancer cell panel viability, ATPlite luminescence, 48 h; series mostly up to 57.5 µM
Outline: as §2

[7] = test system: Zika virus NS2B-NS3 protease (linked construct); test: Primary screen NINDS Rhodamine qHTS for Zika virus inhibitors (AID 1347160); note: nearly all actives have a fitted effect of over 55% in size; note: potency is the fitted concentration of half-maximal effect
Outline: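 In 10 mM Tris-HCl pH 8.0 containing 0.01% Tween 20, linked NS2B-NS3 protease (25 nM final) is exposed to test compounds for 15 min. Cleavage of 1.5 microM Rhodamine110 substrate is tracked by fluorescence over 15 min.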

[8] = Primary fluorescence-based thiol-reactive (MSTI) qHTS assay for identification of artifact compounds. (AID 1845221);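 note: thiol-reactive compounds lower the probe fluorescence signal; nearly all actives have a fitted effect of over 65% in size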
Outline: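 A multi-concentration qHTS design tested compounds against 4 uM MSTI, pH 7.4 phosphate-buffered saline. Plates were protected from light for 1 h at room temperature before imaging fluorescence.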

Compound: C/C=C(/C)C1C=CC2CC(C)CC(C)C2C1/C(O)=C1\C(=O)NC(CC(C)(O)C(=O)O)C1=O (stereo not given)
- Potency [1]: inactive
- Potency [2]: inactive
- Potency [3]: inactive
- Potency [4]: inactive
- outcome [5]: inactive [at 25.7 µM]
- Potency [6]: inactive
- outcome (CRL-7250): inactive
- max response (HEK293): -1.39%
- max response (HaCat): -6.03%
- max response (NIH3T3): 1.49%
- Potency (C33A): inactive
- Potency (CASKI): inactive
- Potency (Es-2): inactive
- Potency (Hek293T): inactive
- Potency (OV90): inactive
- Potency (PA-1): inactive
- Potency (Tov-21-G): inactive
- Potency (Tov112D): inactive

Compound: CN1C(=O)CN=C(c2ccccc2Cl)c2cc(Cl)ccc21
- Potency [7]: inactive
- Potency [1]: inactive
- Potency [2]: inactive
- Potency [3]: inactive
- Potency [4]: inactive
- outcome [5]: inactive
- Potency [8]: inactive
- Potency [6]: inactive
- outcome (CRL-7250): inactive
- max response (HEK293): -5.69%
- max response (HaCat): 2.59%
- max response (NIH3T3): 4.35%
- Potency (C33A): inactive
- Potency (CASKI): inactive
- Potency (Es-2): inactive
- Potency (Hek293T): inactive
- Potency (OV90): inactive
- Potency (PA-1): inactive
- Potency (Tov-21-G): inactive
- Potency (Tov112D): inactive

Compound: C=CC/C=C\C/C=C\CCCCCCCc1cc(O)cc(O)c1
- Potency [7]: inactive
- Potency [3]: inactive
- Potency [4]: inactive
- outcome [5]: inactive
- Potency [8]: inactive
- Potency [6]: inactive
- max response (CRL-7250): -22.2%
- max response (HEK293): -20.2%
- outcome (HaCat): inactive
- max response (NIH3T3): -20.8%
- Potency (C33A): inactive
- Potency (CASKI): inactive
- Potency (Es-2): inactive
- Potency (Hek293T): inactive
- Potency (OV90): inactive
- Potency (PA-1): inactive
- Potency (Tov-21-G): inactive
- Potency (Tov112D): inactive

Compound: COC(=O)[C@]12CCCC(C)(C)C1CCc1cc(C(C)C)c(O)c(O)c12 (stereo not given in full)
- Potency [7]: 14100 nM (active)
- Potency [1]: inactive
- Potency [3]: inactive
- Potency [4]: inactive
- outcome [5]: inactive
- Potency [6]: 18600 nM (active)
- max response (CRL-7250): -0.302%
- max response (HEK293): 3.53%
- outcome (HaCat): inactive
- max response (NIH3T3): 2.35%
- Potency (C33A): inactive
- Potency (CASKI): inactive
- Potency (Es-2): inactive
- Potency (Hek293T): inactive
- Potency (OV90): inactive
- Potency (PA-1): inactive
- Potency (Tov-21-G): inactive
- Potency (Tov112D): inactive

Compound: CNC(=O)c1cc(C#N)cc(C)c1NC(=O)c1cc(Br)nn1-c1ncccc1Cl
- Potency [7]: inactive
- Potency [1]: inactive
- Potency [3]: inactive
- Potency [4]: inactive
- outcome [5]: inactive
- Potency [8]: inactive
- Potency [6]: inactive
- max response (CRL-7250): 0.534%
- Potency (HEK293): 13000 nM (active)
- max response (HaCat): -17.6%
- max response (NIH3T3): -18.9%
- Potency (C33A): inactive
- Potency (CASKI): inactive
- Potency (Es-2): inactive
- Potency (Hek293T): inactive
- Potency (OV90): inactive
- Potency (PA-1): inactive
- Potency (Tov-21-G): inactive
- Potency (Tov112D): inactive

Compound: C[C@@H]1CCC/C=C/[C@H]2C[C@@H](O)C[C@@H]2[C@@H](O)/C=C/C(=O)O1
- Potency [7]: inactive
- Potency [1]: 290 nM (active)
- Potency [2]: 409 nM (active)
- outcome [5]: inactive
- Potency [8]: inactive
- Potency [6]: inactive
- Potency (CRL-7250): 206 nM (active)
- Potency (HEK293): 920 nM (active)
- Potency (HaCat): 259 nM (active)
- Potency (NIH3T3): 4110 nM (active)
- Potency (C33A): 891 nM (active)
- Potency (CASKI): 1260 nM (active)
- Potency (Es-2): 501 nM (active)
- Potency (Hek293T): 1000 nM (active)
- Potency (OV90): 316 nM (active)
- Potency (PA-1): 447 nM (active)
- Potency (Tov-21-G): 1120 nM (active)
- Potency (Tov112D): 1000 nM (active)

Compound: CS[C@]1(CO)C(=O)N2[C@H]3C(=CC=C[C@@H]3O)C[C@@]2(SC)C(=O)N1C
- Potency [1]: inactive
- Potency [2]: inactive
- Potency [3]: inactive
- outcome [5]: inactive
- Potency [6]: inactive
- outcome (CRL-7250): inactive
- max response (HEK293): -12.6%
- max response (HaCat): 0.502%
- max response (NIH3T3): -3.97%
- Potency (C33A): inactive
- Potency (CASKI): inactive
- Potency (Es-2): inactive
- Potency (Hek293T): inactive
- Potency (OV90): inactive
- Potency (PA-1): inactive
- Potency (Tov-21-G): inactive
- Potency (Tov112D): inactive

Compound: CC(=O)O[C@H]1CC[C@H]2[C@@H]3CC[C@H]4CC(=O)C=C(C)[C@]4(C)[C@H]3CC[C@]12C
- Potency [7]: inactive
- Potency [3]: inactive
- Potency [4]: inactive
- outcome [5]: inactive
- Potency [8]: inactive
- Potency [6]: inactive
- max response (CRL-7250): -4.94%
- Potency (HEK293): 23100 nM (active)
- outcome (HaCat): inactive
- max response (NIH3T3): -1.67%
- Potency (C33A): inactive
- Potency (CASKI): inactive
- Potency (Es-2): inactive
- Potency (Hek293T): inactive
- Potency (OV90): inactive
- Potency (PA-1): inactive
- Potency (Tov-21-G): inactive
- Potency (Tov112D): inactive

Compound: COCC(C(=O)OC1CC2CCC(C1)N2C)c1ccccc1 (stereo not given)
- Potency [7]: inactive
- Potency [1]: inactive
- Potency [2]: inactive
- Potency [3]: inactive
- Potency [4]: inactive
- outcome [5]: inactive
- Potency [8]: inactive
- Potency [6]: inactive
- max response (CRL-7250): -5.38%
- max response (HEK293): -0.619%
- outcome (HaCat): inactive
- max response (NIH3T3): 3.79%
- Potency (C33A): inactive
- Potency (CASKI): inactive
- Potency (Es-2): inactive
- Potency (Hek293T): inactive
- Potency (OV90): inactive
- Potency (PA-1): inactive
- Potency (Tov-21-G): inactive
- Potency (Tov112D): inactive

Compound: O=C1N[C@@H](Cc2ccccc2)CN2CCCC[C@@H]12
- Potency [7]: inactive
- Potency [1]: inactive
- Potency [2]: inactive
- Potency [3]: inactive
- Potency [4]: inactive
- outcome [5]: inactive
- Potency [8]: inactive
- Potency [6]: inactive
- max response (CRL-7250): -11.6%
- max response (HEK293): -0.0326%
- outcome (HaCat): inactive
- max response (NIH3T3): 1.01%
- Potency (C33A): inactive
- Potency (CASKI): inactive
- Potency (Es-2): inactive
- Potency (Hek293T): inactive
- Potency (OV90): inactive
- Potency (PA-1): inactive
- Potency (Tov-21-G): inactive
- Potency (Tov112D): inactive

Compound: C#CCO[C@H]1CN2CCC1CC2
- Potency [7]: inactive
- Potency [1]: inactive
- Potency [2]: inactive
- Potency [3]: inactive
- outcome [5]: inactive
- Potency [8]: inactive
- Potency [6]: inactive
- max response (CRL-7250): -0.287%
- max response (HEK293): -18.5%
- max response (HaCat): 2.85%
- max response (NIH3T3): 2.27%
- Potency (C33A): inactive
- Potency (CASKI): inactive
- Potency (Es-2): inactive
- Potency (Hek293T): inactive
- Potency (OV90): inactive
- Potency (PA-1): inactive
- Potency (Tov-21-G): inactive
- Potency (Tov112D): inactive

Reference: PubChem BioAssay (NCATS)
